ChEMBL document CHEMBL3988442, “University of Dundee, Small-Polar-MMV Screening Library” (2021)
The whole screen tested about 66,000 compounds, of which about 960 (1.5%) showed an effect of 50% or more. Only a selection was taken, and strong results are over-represented in it overall.

System: Trypanosoma brucei
Test: Trypanosoma brucei 72 hour study
Format: functional, organism-based
Design: scale not given: in the data most compounds retested in dose-response had high values

SMILES: Cl.Cn1ccnc1Sc1ccc(N)cn1
- Percent Effect (30 µM, 30.03 µM): -0.5458%

SMILES: Cc1nc(CN2CC[C@H](OCC3CC3)[C@@H]2Cc2cccnc2)cs1.O=C(O)C(F)(F)F.O=C(O)C(F)(F)F
- Percent Effect (30.3 µM, […]): -53.44%

SMILES: CC(C)n1nc(CN2CCCCC2)c2c1CN(C(=O)c1ccno1)C2.O=C(O)C(F)(F)F
- Percent Effect (30.3 µM, […]): -65.47%

SMILES: O=C(CC1CC1)N1CCC2(CC1)CN(c1ncc(F)cn1)CCO2
- Percent Effect (30.3 µM, […]): -27.29%

SMILES: Cc1ccc(-c2cc(C3CCNCC3)nc(C)n2)cc1.Cl
- Percent Effect (30.3 µM, […]): 86.87%

SMILES: Nc1ncc(CN2CCC(O)(c3ccccc3F)CC2)cn1
- Percent Effect (30.3 µM, […]): -5.013%

SMILES: CCCN(CCC)c1ncc(S(=O)(=O)c2ccc(C)cc2)c(N)n1
- Percent Effect (30.3 µM, […]): 0.2073%

SMILES: Cl.O=C(c1cc2c(s1)CCCC2)N1CCc2nc(C3CCCN3)ncc2C1 (configuration not stated)
- Percent Effect (30.3 µM, […]): 6.632%

SMILES: CN(Cc1cccnc1)C1CC2(CCN(c3ncccn3)CC2)C1.O=C(O)C(F)(F)F.O=C(O)C(F)(F)F
- Percent Effect (30.3 µM, […]): -50.17%

SMILES: COC(=O)c1ccc2c(-c3ccnc(NCCO)n3)c[nH]c2c1
- Percent Effect (30.3 µM, […]): 8.363%

SMILES: CCNC(=O)[C@@H]1C[C@H](N)CN1Cc1ccc(-c2cc[nH]n2)o1
- Percent Effect (30.3 µM, […]): -17.36%

SMILES: CCCC(=O)N(CCCN1CCOCC1)c1nc2c(F)cccc2s1.Cl
- Percent Effect (30.3 µM, […]): 24.42%

SMILES: CCc1ccc(NC(=O)N2C[C@H]3C[C@H](C(=O)NC4CCC4)[C@@H](C2)O3)cc1
- Percent Effect (30.3 µM, […]): -16.27%

SMILES: Cc1cc(C(=O)NCc2cc(C)oc2C)no1
- Percent Effect (30 µM, 30.03 µM): -30.84%

SMILES: CSCC[C@@H](CO)Nc1ccc(-c2nc(C3CC3)no2)cn1
- Percent Effect (30.3 µM, […]): 19.73%

SMILES: O=C(O)C(F)(F)F.O=C(O)C(F)(F)F.c1cncc(CN2CCn3c(Cn4cncn4)cnc3C2)c1
- Percent Effect (30.3 µM, […]): -106.7%

SMILES: O=C(O)C(F)(F)F.O=C1COC2(CCN(Cc3cccs3)CC2)CN1c1ccsc1
- Percent Effect (30 µM, 30.03 µM): 3.746%

SMILES: Cc1ncsc1C(=O)N1CC[C@@]2(O)CCN(C(=O)N3CCCC3)C[C@H]2C1
- Percent Effect (30.3 µM, […]): -70.48%

SMILES: CC(C)(N)C(=O)N1CCCC(C(=O)c2ccc(C(C)(C)C)cc2)C1 (configuration not stated)
- Percent Effect (30.3 µM, […]): 89.7%

SMILES: Cl.Cl.O=C(NCc1cncc2c1CCN(C1CCOC1)C2)c1ccco1 (configuration not stated)
- Percent Effect (30.3 µM, […]): -14.18%

SMILES: O=C(Cc1ccc2c(c1)CCCC2)Nc1cccnc1N1CCSCC1
- Percent Effect (30 µM, 30.03 µM): 7.169%

SMILES: CNC(=O)NCC(CO)Cc1cccc(OC(F)(F)F)c1 (configuration not stated)
- Percent Effect (30 µM, 30.03 µM): -27.06%

SMILES: NCC(CO)Cc1cccc(OC(F)(F)F)c1 (configuration not stated)
- Percent Effect (30 µM, 30.03 µM): 97.23%

SMILES: NCC(CO)Cc1ccc(OC(F)(F)F)cc1 (configuration not stated)
- Percent Effect (30 µM, 30.03 µM): -40.47%

SMILES: CN1CCN(C(=O)c2n[nH]c3c2CN(C2CCOCC2)CC3)CC1.O=C(O)C(F)(F)F.O=C(O)C(F)(F)F.O=C(O)C(F)(F)F
- Percent Effect (30.3 µM, […]): -12.86%

SMILES: Cc1cnn(C2CCCN(C(=O)c3cc4nc(C)ccc4o3)C2)c1 (configuration not stated)
- Percent Effect (30.3 µM, […]): 0.9394%

SMILES: CCN1CC2(CC1=O)CN(Cc1ccc(C)o1)CCN(C(=O)C(C)C)C2.O=C(O)C(F)(F)F (configuration not stated)
- Percent Effect (30 µM, 30.03 µM): -2.917%

SMILES: COCCN1CCN(Cc2c(C3CCNCC3)[nH]c3ncccc23)CC1.Cl
- Percent Effect (30.3 µM, […]): 1.283%

SMILES: Cc1noc(C)c1C(=O)NCc1ccc(N2CCC(C)CC2)nc1
- Percent Effect (10 µM): -31.9%
- Percent Effect (30.3 µM, […]): 4.367%

SMILES: COc1cccc(CCC(=O)N2CCC[C@@H](N)[C@@H]2c2ccccc2F)c1.Cl
- Percent Effect (30.3 µM, […]): 35.53%

SMILES: N[C@@H]1CCCN(C(=O)Cc2c[nH]c3ccccc23)[C@H]1c1ccccc1F
- Percent Effect (30.3 µM, […]): 82.48%

SMILES: COc1ccc(CC(=O)N2CCC[C@@H](N)[C@@H]2c2ccccc2F)cc1.Cl
- Percent Effect (30.3 µM, […]): 4.872%

SMILES: Cc1cc(C(=O)N2CCC3(CC2)C(=O)N(C)CCN3CC2CC2)c(C)o1.O=C(O)C(F)(F)F
- Percent Effect (30.3 µM, […]): 5.817%

SMILES: COCCN1C(=O)[C@]2(CC[C@@H]3CN(Cc4ccccc4F)C[C@@H]32)N=C1C.O=C(O)C(F)(F)F
- Percent Effect (30.3 µM, […]): -70.3%

SMILES: COCc1nn(C(C)C)c2c1CCN(Cc1ccccn1)C2.O=C(O)C(F)(F)F.O=C(O)C(F)(F)F
- Percent Effect (30 µM, 30.03 µM): -4.66%

SMILES: CCS(=O)(=O)N1CCC2(CN(c3ccsc3)C(=O)CN2C)C1.O=C(O)C(F)(F)F (configuration not stated)
- Percent Effect (30 µM, 30.03 µM): -22.46%

SMILES: Cc1csc(Nc2cc(C3CCCCN3C)nc(C)n2)n1 (configuration not stated)
- Percent Effect (30 µM, 30.03 µM): 67.05%

SMILES: Cc1nc(Nc2nncs2)cc(C2CCCN2C)n1 (configuration not stated)
- Percent Effect (30.3 µM, […]): -36.12%

SMILES: CNCC(=O)N1CC(c2cc(Nc3nc(C)cs3)nc(C)n2)C1.Cl
- Percent Effect (30.3 µM, […]): 20.55%

SMILES: Cc1csc(Nc2cc(C3CN(C(C)C)C3)nc(C)n2)n1
- Percent Effect (30.3 µM, […]): 84.55%

SMILES: Cc1nc(Nc2nccs2)cc(C2CN(C(C)C)C2)n1
- Percent Effect (30.3 µM, […]): 5.847%

SMILES: Cc1nc(Nc2nnc(C)s2)cc(C2CCCN2C)n1 (configuration not stated)
- Percent Effect (30 µM, 30.03 µM): -13.78%

SMILES: Cc1cccc(CN2C[C@@H]3COC[C@]3(CNC(=O)c3cccn3C)C2)n1.O=C(O)C(F)(F)F.O=C(O)C(F)(F)F
- Percent Effect (30 µM, 30.03 µM): 12.67%

SMILES: O=C(O)C(F)(F)F.O=C(O)C(F)(F)F.c1cncc(OCc2noc3c2CN(Cc2cccs2)CC3)c1
- Percent Effect (30 µM, 30.03 µM): -9.325%

SMILES: Cc1ccc(CN2CC[C@H]3[C@@H]2CCC(=O)N3CCN2CCCC2)s1.O=C(O)C(F)(F)F.O=C(O)C(F)(F)F
- Percent Effect (30 µM, 30.03 µM): 11.06%

SMILES: O=C(O)C(F)(F)F.O=C(c1cnc2ccccc2c1)N1CCC2(CCN2c2ncccn2)C1 (configuration not stated)
- Percent Effect (30 µM, 30.03 µM): -41.44%

SMILES: CN1CCCC(c2cccc(-c3cccc(F)c3)n2)C1 (configuration not stated)
- Percent Effect (30.3 µM, […]): 6.457%

SMILES: CN1CCCC(c2cccc(-c3cccc(C(F)(F)F)c3)n2)C1 (configuration not stated)
- Percent Effect (30.3 µM, […]): 71.49%

SMILES: CN1CCCC(c2cncc(-c3cccc(C(F)(F)F)c3)n2)C1 (configuration not stated)
- Percent Effect (30.3 µM, […]): 45.17%

SMILES: CN(C)C(=O)Cn1c2c(ccc1=O)CCN(Cc1cnn(C)c1)CC2.O=C(O)C(F)(F)F
- Percent Effect (30.3 µM, […]): -19.86%

SMILES: O=C(NCc1ccco1)[C@H]1CC[C@@H]2[C@@H](CCN2c2ncc(F)cn2)O1.O=C(O)C(F)(F)F
- Percent Effect (30 µM, 30.03 µM): -7.643%

SMILES: Cc1ccc(N(C)S(=O)(=O)c2cc(C(=O)O)cs2)cc1
- Percent Effect (30.3 µM, […]): -13.08%

SMILES: Cl.NC(=O)C(c1ccc(F)cc1)N1CCN(CCO)CC1 (configuration not stated)
- Percent Effect (30 µM, 30.03 µM): -19.82%

SMILES: COc1nccnc1-c1cc(NC2CCNCC2)nc2[nH]ccc12
- Percent Effect (30 µM, 30.03 µM): -21.13%

SMILES: FC(F)(F)c1ccc(-c2cc(NC3CCNCC3)nc3[nH]ccc23)nc1
- Percent Effect (30.3 µM, […]): -0.8147%

SMILES: Nc1ccnc(-c2cc(NC3CCNCC3)nc3[nH]ccc23)c1
- Percent Effect (30.3 µM, […]): 98.23%
